Inconclusive results are not listed. A call without a number means that no potency is given here. The source made the active and inactive calls. Calls come from the whole dose curve; as a rule, active = well fitted curve in the direction sought with a large enough effect; inconclusive = small, poorly fitted or top-dose-only effect, or another doubt; inactive = no such curve, though single readings can be large; an effect the other way counts as inactive or inconclusive.
Tested on: not listed separately
Assay: qHTS for Inhibitors of the Aldehyde Dehydrogenase Family (ALDH1A2, ALDH1A3, ALDH2, ALDH3A1) (AID 2061307); note: nearly all actives have a fitted effect of over 50% in size; for potency: test system not described further here
Conditions: ALDH inhibition qHTS; series mostly up to 50.3 µM
Potency is the fitted concentration of half-maximal effect.

**Q.** Which Potency does the source give for `CC(C)Oc1cccc(-c2cnc(N3CCC(C(N)=O)CC3)s2)c1` here?
**A.** inactive

**Q.** Which Potency does the source give for `N#Cc1nc(Nc2cccc(Cl)c2)nc(NC2CCCC2)n1` here?
**A.** 0.708 µM (active)

**Q.** Which Potency does the source give for `COc1cc2ncnc(N(C)Cc3csc(C)n3)c2cc1-c1ccc2c(c1)OCO2` here?
**A.** inactive

**Q.** For `COc1ccc(C2Nc3ccccc3C(=O)N2Cc2ccc(CNC(=O)CO)cc2)cc1COc1ccc(NC(C)=O)cc1` (stereo not given), which Potency is on record?
**A.** 4.49 µM (active)

**Q.** Which Potency does the source give for `COc1ccc(C2Nc3ccccc3C(=O)N2CCc2ccccc2)cc1COc1ccc(NC(C)=O)cc1` (stereo not given) here?
**A.** 5.65 µM (active)

**Q.** With `Cc1ccnc(CC(=S)N2CCN(c3cccc(C(F)(F)F)c3)CC2)c1` as the compound, how does the Potency read?
**A.** 10 µM (active)

**Q.** For `Cc1cnc(-c2ccccc2C2COC2)nc1NCc1ccc(-n2ccnn2)cc1`, which Potency is on record?
**A.** inactive

**Q.** For `O=C(CN1C(=O)N/C(=C\c2cn(-c3cccc(C(=O)O)c3)cn2)C1=O)Nc1ccccc1Cl`, which Potency is on record?
**A.** inactive

**Q.** With `Nc1ccccc1OC1=NS(=O)(=O)c2ccccc21` as the compound, how does the Potency read?
**A.** inactive

**Q.** With `O=C(O)c1ccc(-n2cccc2/C=C2\SC(=O)N(Cc3ccc(F)cc3)C2=O)cc1` as the compound, how does the Potency read?
**A.** 7.98 µM (active)

**Q.** With `Cc1cc(-c2nnc3n2CCCCC3)c(C)n1-c1ccc(Cl)c(Cl)c1` as the compound, how does the Potency read?
**A.** inactive

**Q.** Which Potency does the source give for `FC(F)(F)c1ccc(-c2ccc(CNc3nc(-c4ccccc4C(F)(F)F)nc4ccccc34)cc2)cn1` here?
**A.** 8.91 µM (active)

**Q.** With `COc1ccc(C2Nc3ccccc3C(=O)N2CCc2ccc(Cl)cc2Cl)cc1COc1ccc(NC(C)=O)cc1` (stereo not given) as the compound, how does the Potency read?
**A.** 3.57 µM (active)

**Q.** For `O=[S+]([O-])(Nc1ccc(-c2nc3ccccc3[nH]2)cc1)c1ccc2c(c1)OCO2`, which Potency is on record?
**A.** inactive

**Q.** Which Potency does the source give for `Cc1cc(C)nc(NC(=S)N2CC3CN(c4ncc(C(F)(F)F)cc4Cl)CC3C2)c1` (stereo not given) here?
**A.** inactive

**Q.** Which Potency does the source give for `CN(C)CCCNC(=O)c1ccc(-c2cnc3c(O)cccc3c2)cc1` here?
**A.** inactive

**Q.** For `COc1ccc(OCc2cc(C3Nc4ccccc4C(=O)N3Cc3ccccc3)ccc2OC)cc1` (stereo not given), which Potency is on record?
**A.** 5.65 µM (active)

**Q.** Which Potency does the source give for `COc1cccc(CN2C(=O)c3ccccc3NC2c2ccc(OC)c(COc3ccc(NC(C)=O)cc3)c2)c1` (stereo not given) here?
**A.** 3.55 µM (active)

**Q.** For `FC(F)Oc1ccc(C2=Nn3c(nnc3-c3ccccc3C(F)(F)F)SC2)cc1OCC1CC1`, which Potency is on record?
**A.** 2.83 µM (active)

**Q.** Which Potency does the source give for `Cc1[nH]c2ccccc2c1C1=C(NCCc2ccc(F)cc2)C(=O)N(C)C1=O` here?
**A.** 0.896 µM (active)

**Q.** Which Potency does the source give for `Cc1cc(NC(=O)c2ccc(NC(=O)Cc3ccc(Cl)c(Cl)c3)cc2)no1` here?
**A.** inactive

**Q.** Which Potency does the source give for `N#Cc1nc(Nc2ccc3ccccc3c2)nc(NC2CCCC2)n1` here?
**A.** inactive

**Q.** For `O=S(=O)(c1ccccc1)N1CCN(c2nc(-c3ccc(Br)cc3)cs2)CC1`, which Potency is on record?
**A.** 7.98 µM (active)

**Q.** With `COc1ccc(C2Nc3ccccc3C(=O)N2Cc2ccccc2)cc1COc1ccc(NC(C)=O)cc1` (stereo not given) as the compound, how does the Potency read?
**A.** 3.18 µM (active)

**Q.** With `O=C(c1cccs1)c1nonc1C(=O)c1cccs1` as the compound, how does the Potency read?
**A.** inactive

**Q.** For `O=C(Nc1cncc(Cc2ccccc2)c1)c1ccc(-c2cccc([N+](=O)[O-])c2)o1`, which Potency is on record?
**A.** 1.27 µM (active)

**Q.** For `O=C(Nc1nc(-c2ccccc2)cs1)c1ccncc1NS(=O)(=O)c1ccc(Cl)cc1`, which Potency is on record?
**A.** 25.2 µM (active)

**Q.** For `COc1ccc(C2=Nn3c(nnc3-c3ccc(OC)cc3)SC2)cc1`, which Potency is on record?
**A.** 7.98 µM (active)

**Q.** With `COc1ccc(C2=Nn3c(nnc3-c3cccc(OC)c3OC)SC2)c(OC)c1` as the compound, how does the Potency read?
**A.** 2 µM (active)

**Q.** With `COc1ccc(C2Nc3ccccc3C(=O)N2Cc2ccccn2)cc1COc1ccc(NC(C)=O)cc1` (stereo not given) as the compound, how does the Potency read?
**A.** 6.31 µM (active)

**Q.** For `CCCCN(C)C(=O)Cn1nc(-c2ccc(Cl)cc2)ccc1=O`, which Potency is on record?
**A.** inactive

**Q.** With `O=C(Nc1nc(-c2ccccc2)cs1)c1ccncc1NS(=O)(=O)c1ccc2ccccc2c1` as the compound, how does the Potency read?
**A.** 2.51 µM (active)

**Q.** For `CCOC(=O)c1ccc(-n2cccc2/C=C2\NC(=O)NC2=O)cc1`, which Potency is on record?
**A.** inactive

**Q.** For `Cc1ccc(N[S+](=O)([O-])c2cc3c(cc2Cl)NC(=O)CO3)cc1Br`, which Potency is on record?
**A.** 10.1 µM (active)

**Q.** For `COc1ccc(C2=Nn3c(nnc3-c3cc(OC)ccc3OC)SC2)cc1`, which Potency is on record?
**A.** 20 µM (active)

**Q.** Which Potency does the source give for `CN1CCN(c2ccc(Nc3nn4c(=O)c5ccccc5nc4s3)cc2)CC1` here?
**A.** inactive

**Q.** With `N#Cc1c(-c2ccc(Br)cc2)no[n+]1[O-]` as the compound, how does the Potency read?
**A.** 7.98 µM (active)

**Q.** With `O=C(NCCCCc1ccccc1)C1CCN(c2nc(-c3ccc(Br)cc3)cs2)CC1` as the compound, how does the Potency read?
**A.** 3.57 µM (active)

**Q.** With `O=C([C@H](Cc1ccc(O[S+](=O)([O-])c2cccnc2)cc1)N[S+](=O)([O-])c1ccccn1)N1CCN(c2ccccc2)CC1` as the compound, how does the Potency read?
**A.** 15.8 µM (active)

**Q.** With `Cc1cc(-c2nnc3n2CCCC3)c(C)n1-c1ccccc1` as the compound, how does the Potency read?
**A.** inactive

Biological target: Aldehyde dehydrogenase, mitochondrial (Homo sapiens) (UniProt P05091)
Assay: qHTS for Inhibitors of the Aldehyde Dehydrogenase Family (ALDH2) Primary screen (AID 2061308); note: nearly all actives have a fitted effect of over 55% in size
Conditions: ALDH2 enzyme inhibition qHTS, 1536-well; series mostly up to 56 µM

**Q.** For `CC(C)Oc1cccc(-c2cnc(N3CCC(C(N)=O)CC3)s2)c1`, which Potency is on record?
**A.** inactive

**Q.** Which Potency does the source give for `N#Cc1nc(Nc2cccc(Cl)c2)nc(NC2CCCC2)n1` here?
**A.** inactive

**Q.** With `COc1cc2ncnc(N(C)Cc3csc(C)n3)c2cc1-c1ccc2c(c1)OCO2` as the compound, how does the Potency read?
**A.** inactive

**Q.** With `COc1ccc(C2Nc3ccccc3C(=O)N2Cc2ccc(CNC(=O)CO)cc2)cc1COc1ccc(NC(C)=O)cc1` (stereo not given) as the compound, how does the Potency read?
**A.** inactive

**Q.** Which Potency does the source give for `COc1ccc(C2Nc3ccccc3C(=O)N2CCc2ccccc2)cc1COc1ccc(NC(C)=O)cc1` (stereo not given) here?
**A.** inactive

**Q.** With `Cc1ccnc(CC(=S)N2CCN(c3cccc(C(F)(F)F)c3)CC2)c1` as the compound, how does the Potency read?
**A.** inactive

**Q.** For `Cc1cnc(-c2ccccc2C2COC2)nc1NCc1ccc(-n2ccnn2)cc1`, which Potency is on record?
**A.** inactive

**Q.** Which Potency does the source give for `O=C(CN1C(=O)N/C(=C\c2cn(-c3cccc(C(=O)O)c3)cn2)C1=O)Nc1ccccc1Cl` here?
**A.** inactive

**Q.** For `Nc1ccccc1OC1=NS(=O)(=O)c2ccccc21`, which Potency is on record?
**A.** 2.51 µM (active)

**Q.** For `O=C(O)c1ccc(-n2cccc2/C=C2\SC(=O)N(Cc3ccc(F)cc3)C2=O)cc1`, which Potency is on record?
**A.** inactive

**Q.** With `Cc1cc(-c2nnc3n2CCCCC3)c(C)n1-c1ccc(Cl)c(Cl)c1` as the compound, how does the Potency read?
**A.** inactive

**Q.** With `FC(F)(F)c1ccc(-c2ccc(CNc3nc(-c4ccccc4C(F)(F)F)nc4ccccc34)cc2)cn1` as the compound, how does the Potency read?
**A.** inactive

**Q.** With `COc1ccc(C2Nc3ccccc3C(=O)N2CCc2ccc(Cl)cc2Cl)cc1COc1ccc(NC(C)=O)cc1` (stereo not given) as the compound, how does the Potency read?
**A.** inactive

**Q.** For `O=[S+]([O-])(Nc1ccc(-c2nc3ccccc3[nH]2)cc1)c1ccc2c(c1)OCO2`, which Potency is on record?
**A.** inactive

**Q.** Which Potency does the source give for `Cc1cc(C)nc(NC(=S)N2CC3CN(c4ncc(C(F)(F)F)cc4Cl)CC3C2)c1` (stereo not given) here?
**A.** 2.51 µM (active)

**Q.** With `CN(C)CCCNC(=O)c1ccc(-c2cnc3c(O)cccc3c2)cc1` as the compound, how does the Potency read?
**A.** inactive

**Q.** For `COc1ccc(OCc2cc(C3Nc4ccccc4C(=O)N3Cc3ccccc3)ccc2OC)cc1` (stereo not given), which Potency is on record?
**A.** inactive

**Q.** Which Potency does the source give for `COc1cccc(CN2C(=O)c3ccccc3NC2c2ccc(OC)c(COc3ccc(NC(C)=O)cc3)c2)c1` (stereo not given) here?
**A.** inactive

**Q.** With `FC(F)Oc1ccc(C2=Nn3c(nnc3-c3ccccc3C(F)(F)F)SC2)cc1OCC1CC1` as the compound, how does the Potency read?
**A.** inactive

**Q.** Which Potency does the source give for `Cc1[nH]c2ccccc2c1C1=C(NCCc2ccc(F)cc2)C(=O)N(C)C1=O` here?
**A.** inactive

**Q.** Which Potency does the source give for `Cc1cc(NC(=O)c2ccc(NC(=O)Cc3ccc(Cl)c(Cl)c3)cc2)no1` here?
**A.** inactive

**Q.** Which Potency does the source give for `N#Cc1nc(Nc2ccc3ccccc3c2)nc(NC2CCCC2)n1` here?
**A.** inactive

**Q.** Which Potency does the source give for `O=S(=O)(c1ccccc1)N1CCN(c2nc(-c3ccc(Br)cc3)cs2)CC1` here?
**A.** inactive

**Q.** For `COc1ccc(C2Nc3ccccc3C(=O)N2Cc2ccccc2)cc1COc1ccc(NC(C)=O)cc1` (stereo not given), which Potency is on record?
**A.** inactive

**Q.** Which Potency does the source give for `O=C(c1cccs1)c1nonc1C(=O)c1cccs1` here?
**A.** inactive

**Q.** Which Potency does the source give for `O=C(Nc1cncc(Cc2ccccc2)c1)c1ccc(-c2cccc([N+](=O)[O-])c2)o1` here?
**A.** inactive

**Q.** With `O=C(Nc1nc(-c2ccccc2)cs1)c1ccncc1NS(=O)(=O)c1ccc(Cl)cc1` as the compound, how does the Potency read?
**A.** inactive

**Q.** With `COc1ccc(C2=Nn3c(nnc3-c3ccc(OC)cc3)SC2)cc1` as the compound, how does the Potency read?
**A.** inactive

**Q.** For `COc1ccc(C2=Nn3c(nnc3-c3cccc(OC)c3OC)SC2)c(OC)c1`, which Potency is on record?
**A.** inactive

**Q.** Which Potency does the source give for `COc1ccc(C2Nc3ccccc3C(=O)N2Cc2ccccn2)cc1COc1ccc(NC(C)=O)cc1` (stereo not given) here?
**A.** inactive

**Q.** With `CCCCN(C)C(=O)Cn1nc(-c2ccc(Cl)cc2)ccc1=O` as the compound, how does the Potency read?
**A.** inactive

**Q.** With `O=C(Nc1nc(-c2ccccc2)cs1)c1ccncc1NS(=O)(=O)c1ccc2ccccc2c1` as the compound, how does the Potency read?
**A.** inactive

**Q.** With `CCOC(=O)c1ccc(-n2cccc2/C=C2\NC(=O)NC2=O)cc1` as the compound, how does the Potency read?
**A.** inactive

**Q.** For `Cc1ccc(N[S+](=O)([O-])c2cc3c(cc2Cl)NC(=O)CO3)cc1Br`, which Potency is on record?
**A.** inactive

**Q.** For `COc1ccc(C2=Nn3c(nnc3-c3cc(OC)ccc3OC)SC2)cc1`, which Potency is on record?
**A.** inactive

**Q.** For `CN1CCN(c2ccc(Nc3nn4c(=O)c5ccccc5nc4s3)cc2)CC1`, which Potency is on record?
**A.** inactive

**Q.** With `N#Cc1c(-c2ccc(Br)cc2)no[n+]1[O-]` as the compound, how does the Potency read?
**A.** 7.94 µM (active)

**Q.** Which Potency does the source give for `O=C(NCCCCc1ccccc1)C1CCN(c2nc(-c3ccc(Br)cc3)cs2)CC1` here?
**A.** inactive

**Q.** Which Potency does the source give for `O=C([C@H](Cc1ccc(O[S+](=O)([O-])c2cccnc2)cc1)N[S+](=O)([O-])c1ccccn1)N1CCN(c2ccccc2)CC1` here?
**A.** inactive

**Q.** For `Cc1cc(-c2nnc3n2CCCC3)c(C)n1-c1ccccc1`, which Potency is on record?
**A.** inactive

Source: PubChem BioAssay (NCATS)
